Measurements published in PubChem BioAssay.
Active and inactive are the calls of the source.

Experiments:
Albumin (Bos taurus) = Albumin (Bos taurus) (UniProt P02769); test: compounds binding labelled BSA control protein – biochemical, small-molecule microarray, Alexa647 label, 635/667 nm fluorescence, artefact control for SMM control protein annotation, profiling panel (AID 1118); conditions: BSA-A647 binding, fluorescence 635 nm, higher = more signal;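 also: score merges 667 nm emission intensity and signal-to-noise per printed compound spot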
[1] = probe aXIP binding to arrayed compounds – biochemical, NeuroSMM set, 635/667 nm fluorescence, primary screen (AID 1119); conditions: small-molecule microarray, higher = more signal, called active from +8 up or from −8 down;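 also: probe is the protein aXip251-270 applied at 1 µg/mL to compound-printed slides; binding of probe to printed compounds measured as 667 nm fluorescence plus signal to noise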
[2] = probe aNOTCH3 binding on compound microarray – biochemical, small-molecule microarray, 635/667 nm fluorescence, primary screen (AID 1120); conditions: higher = more signal;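 also: probe is a biotin-tagged antibody raised against NOTCH3 rather than NOTCH3 protein; score merges spot fluorescence near 667 nm with spot signal to noise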
[3] = probe aNOTCH2 binding on compound microarray – biochemical, small-molecule microarray, 635/667 nm fluorescence, primary screen (AID 1121); conditions: higher = more signal;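 also: score merges feature fluorescence read at 667 nm with its signal to noise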
[4] = target: Carbonic anhydrase 2 (Homo sapiens) (UniProt P00918); test: compounds binding carbonic anhydrase 2 – biochemical, small-molecule microarray, Alexa647-labelled CAII, profiling panel (AID 1122); conditions: CAII-A647 binding fluorescence, higher = more signal
[5] = COS7 lysate on small-molecule microarray, probe aHis, 635 nm (AID 1123); conditions: COS7 cell lysate, fluorescence, higher = more signal;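 also: z-score combines 667nm fluorescence intensity with signal-to-noise per printed compound spot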
[6] = probe aLAP1 signal on lysate-treated microarray – cell lysate, small-molecule microarray, COS7 lysate, primary screen (AID 1124); conditions: probe aLAP1, fluorescence, higher = more signal;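 also: lysate comes from COS7 cells expressing LAP1 and is applied at 0.3 µg/mL; score merges spot fluorescence near 667 nm with signal-to-noise over triplicate slides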
Sam68 (KHDRBS1) = test: compounds binding KHDRBS1 protein – biochemical, small-molecule microarray, 635 nm fluorescence, primary screen (AID 1125); conditions: higher = more signal;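 also: score merges 667 nm channel intensity with signal to noise over triplicate slides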
[7] = tested on: Chordin-like protein 2 (CHRDL2); test: compounds binding chordin-like 2 – biochemical, small-molecule microarray, 635 nm fluorescence, primary screen (AID 1126); conditions: fluorescence 635 nm, higher = more signal;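 also: printed compound slides probed with Chrdl2 protein at 4 µg/mL for 1 h at 4 C; score merges 667 nm emission intensity with signal to noise over three replicate slides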
[8] = target: Concanavalin-A (Canavalia ensiformis) (UniProt P02866); test: compounds binding concanavalin A lectin – biochemical, small-molecule microarray, Alexa647 label, 635 nm, artefact control for SMM control protein annotation, primary screen (AID 1127); conditions: ConA-A647 binding fluorescence, higher = more signal;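 also: z combines 667 nm emission intensity with signal-to-noise across three replicate slides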
[9] = compounds binding Alexa647 anti-His antibody – biochemical, small-molecule microarray, 635 nm fluorescence, artefact control for SMM control protein annotation, primary screen (AID 1128); conditions: higher = more signal;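 also: score merges feature fluorescence with signal-to-noise for each printed compound spot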
[10] = tested on: Human papillomavirus type 1a E7 protein (residues 1-88); test: HPV1a E7 small-molecule binders, primary screen, biochemical, small-molecule microarray, residues 1-88, 635 nm (AID 1129); conditions: small-molecule microarray binding, fluorescence 635 nm; higher = more signal
[11] = target: Focal adhesion kinase 1 (Homo sapiens) (UniProt Q05397); test: PTK2 protein binding on printed compound slides – biochemical, small-molecule microarray, 635/667 nm fluorescence, BSA, DTT, primary screen (AID 1130); conditions: 635 nm fluorescence, higher = more signal;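 also: composite of spot emission at 667 nm and signal to noise over triplicate slides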
[12] = tested on: Fibrinogen (Alexa647-labelled); test: Alexa647-fibrinogen binding to printed small molecules – biochemical, small-molecule microarray, 635/667 nm fluorescence, artefact control for SMM control-protein annotation, profiling panel (AID 1131); conditions: fibrinogen-A647 binding fluorescence, higher = more signal;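 also: z-score merges 667 nm fluorescence with per-spot signal-to-noise over triplicate slides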
[13] = target: Follistatin (Homo sapiens) (UniProt P19883); test: FST protein binding to printed compounds – biochemical, small-molecule microarray, 635/667 nm fluorescence, primary screen (AID 1132); conditions: 635 nm fluorescence, higher = more signal
[14] = target: Fibroblast growth factor 2 (Homo sapiens) (UniProt P09038); test: basic fibroblast growth factor binding to printed compounds – biochemical, small-molecule microarray, 635/667 nm fluorescence, primary screen (AID 1133); conditions: FGF2, fluorescence 635/667, higher = more signal
[15] = JC-1 mitochondrial potential readout, lung cancer cells – cell-based, A549, JC-1 fluorescence, basal, 24 h, 100 nL, profiling panel (AID 1138); conditions: higher = more signal;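 also: A549 lung adenocarcinoma cells under basal conditions with no added stimulus; test concentration not given here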
Lefty1 = Lefty1 protein binding to printed compounds – biochemical, small-molecule microarray, 635/667 nm fluorescence, primary screen (AID 1139); conditions: fluorescence 635/667, higher = more signal
[16] = tested on: wheat germ agglutinin (Triticum aestivum), Alexa647-labelled; test: Alexa647-WGA lectin binding to printed small molecules – biochemical, small-molecule microarray, 635/667 nm fluorescence, artefact control for SMM control-protein annotation, profiling panel (AID 1140); conditions: WGA-A647 binding, 635 nm fluorescence, higher = more signal;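 also: score merges 667 nm feature emission with signal to noise over triplicate slides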
[17] = target: Luciferin 4-monooxygenase (Photinus pyralis) (UniProt P08659); test: inhibition of purified Photinus pyralis luciferase – biochemical, luminescence, purified enzyme, 2006 set, primary screen (AID 1141); conditions: purified firefly luciferase, SteadyGlo luminescence, 30 min; higher = more signal, called active from +8 up or from −8 down;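 also: cell-free assay with purified firefly luciferase at 100 ng per well in PBS; test concentration not given here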
Chain of Luciferin 4-monooxygenase (Photinus pyralis) (P08659 whole entry, looked up): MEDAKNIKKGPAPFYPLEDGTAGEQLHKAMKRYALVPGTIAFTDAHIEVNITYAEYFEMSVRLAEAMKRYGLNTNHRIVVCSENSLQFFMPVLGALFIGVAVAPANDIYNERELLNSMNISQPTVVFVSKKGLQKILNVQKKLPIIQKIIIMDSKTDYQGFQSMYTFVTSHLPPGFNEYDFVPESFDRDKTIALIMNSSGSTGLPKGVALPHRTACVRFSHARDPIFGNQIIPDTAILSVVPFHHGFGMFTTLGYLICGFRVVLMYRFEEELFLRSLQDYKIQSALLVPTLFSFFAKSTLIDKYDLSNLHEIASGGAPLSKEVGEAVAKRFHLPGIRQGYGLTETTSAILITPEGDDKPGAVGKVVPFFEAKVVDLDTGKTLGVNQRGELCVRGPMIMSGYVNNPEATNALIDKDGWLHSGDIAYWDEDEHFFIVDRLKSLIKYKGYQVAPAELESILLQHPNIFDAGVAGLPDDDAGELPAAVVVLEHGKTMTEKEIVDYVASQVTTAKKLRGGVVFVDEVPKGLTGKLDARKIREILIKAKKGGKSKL

Chain of Concanavalin-A (Canavalia ensiformis) (P02866 whole entry, looked up): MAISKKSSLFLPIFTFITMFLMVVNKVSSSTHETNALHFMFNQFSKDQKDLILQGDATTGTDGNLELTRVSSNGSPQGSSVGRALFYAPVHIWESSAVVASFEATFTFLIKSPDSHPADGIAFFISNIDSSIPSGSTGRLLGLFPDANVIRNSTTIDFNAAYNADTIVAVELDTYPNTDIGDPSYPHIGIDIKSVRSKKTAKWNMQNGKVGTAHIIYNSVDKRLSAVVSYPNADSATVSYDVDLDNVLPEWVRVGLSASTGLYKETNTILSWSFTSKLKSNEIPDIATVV
Chain of Follistatin (Homo sapiens) (P19883 whole entry, looked up): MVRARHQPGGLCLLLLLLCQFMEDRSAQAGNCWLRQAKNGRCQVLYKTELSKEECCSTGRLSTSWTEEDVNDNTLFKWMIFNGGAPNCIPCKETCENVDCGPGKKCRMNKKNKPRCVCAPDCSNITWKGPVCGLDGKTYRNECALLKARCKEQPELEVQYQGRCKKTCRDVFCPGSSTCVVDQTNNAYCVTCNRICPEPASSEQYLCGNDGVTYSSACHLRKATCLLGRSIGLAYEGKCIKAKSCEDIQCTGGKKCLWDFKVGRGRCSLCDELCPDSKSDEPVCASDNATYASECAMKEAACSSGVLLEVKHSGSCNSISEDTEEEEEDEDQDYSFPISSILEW
Chain of Albumin (Bos taurus) (P02769 whole entry, looked up): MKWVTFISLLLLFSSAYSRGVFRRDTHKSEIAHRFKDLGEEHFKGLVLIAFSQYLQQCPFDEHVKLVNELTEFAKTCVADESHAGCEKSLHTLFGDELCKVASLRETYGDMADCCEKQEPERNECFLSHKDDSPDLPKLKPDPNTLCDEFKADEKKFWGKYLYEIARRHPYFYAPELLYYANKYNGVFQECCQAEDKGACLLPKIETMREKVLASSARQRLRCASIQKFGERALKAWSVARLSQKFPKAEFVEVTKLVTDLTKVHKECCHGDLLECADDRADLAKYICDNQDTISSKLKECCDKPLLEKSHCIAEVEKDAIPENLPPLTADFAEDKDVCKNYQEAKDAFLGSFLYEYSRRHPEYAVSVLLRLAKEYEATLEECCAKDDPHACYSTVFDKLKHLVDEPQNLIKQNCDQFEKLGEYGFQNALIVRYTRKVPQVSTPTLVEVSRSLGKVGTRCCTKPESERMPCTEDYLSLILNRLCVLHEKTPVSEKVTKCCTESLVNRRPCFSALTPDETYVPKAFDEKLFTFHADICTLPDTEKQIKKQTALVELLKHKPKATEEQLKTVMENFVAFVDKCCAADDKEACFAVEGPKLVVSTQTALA
Chain of Focal adhesion kinase 1 (Homo sapiens) (Q05397 whole entry, looked up): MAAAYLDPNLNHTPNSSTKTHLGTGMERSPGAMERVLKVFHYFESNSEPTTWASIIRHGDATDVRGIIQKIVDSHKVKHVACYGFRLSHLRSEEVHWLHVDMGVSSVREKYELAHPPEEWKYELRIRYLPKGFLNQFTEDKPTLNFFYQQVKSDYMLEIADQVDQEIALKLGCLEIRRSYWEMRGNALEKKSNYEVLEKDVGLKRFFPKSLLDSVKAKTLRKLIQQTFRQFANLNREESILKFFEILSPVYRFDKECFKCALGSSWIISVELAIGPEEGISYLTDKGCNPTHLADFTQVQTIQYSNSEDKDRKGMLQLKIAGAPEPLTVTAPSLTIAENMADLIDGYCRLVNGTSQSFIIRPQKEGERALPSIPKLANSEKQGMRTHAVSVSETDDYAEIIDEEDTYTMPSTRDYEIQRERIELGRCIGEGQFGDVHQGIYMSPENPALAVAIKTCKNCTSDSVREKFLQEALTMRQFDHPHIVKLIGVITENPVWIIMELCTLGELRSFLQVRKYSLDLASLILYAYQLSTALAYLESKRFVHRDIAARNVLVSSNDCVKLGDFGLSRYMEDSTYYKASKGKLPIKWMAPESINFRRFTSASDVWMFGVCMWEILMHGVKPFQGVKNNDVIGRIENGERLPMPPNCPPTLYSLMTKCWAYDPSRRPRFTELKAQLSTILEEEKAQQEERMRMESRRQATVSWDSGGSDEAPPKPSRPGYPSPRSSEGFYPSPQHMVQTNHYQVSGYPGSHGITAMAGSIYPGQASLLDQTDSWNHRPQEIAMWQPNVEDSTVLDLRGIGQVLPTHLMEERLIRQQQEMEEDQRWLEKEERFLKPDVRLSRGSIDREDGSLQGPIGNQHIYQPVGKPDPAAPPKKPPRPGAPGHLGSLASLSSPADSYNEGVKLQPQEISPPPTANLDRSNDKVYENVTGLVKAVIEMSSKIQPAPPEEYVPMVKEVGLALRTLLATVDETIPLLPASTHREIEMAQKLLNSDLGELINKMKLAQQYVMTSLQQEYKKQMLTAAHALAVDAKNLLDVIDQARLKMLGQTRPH
Chain of Fibroblast growth factor 2 (Homo sapiens) (P09038 whole entry, looked up): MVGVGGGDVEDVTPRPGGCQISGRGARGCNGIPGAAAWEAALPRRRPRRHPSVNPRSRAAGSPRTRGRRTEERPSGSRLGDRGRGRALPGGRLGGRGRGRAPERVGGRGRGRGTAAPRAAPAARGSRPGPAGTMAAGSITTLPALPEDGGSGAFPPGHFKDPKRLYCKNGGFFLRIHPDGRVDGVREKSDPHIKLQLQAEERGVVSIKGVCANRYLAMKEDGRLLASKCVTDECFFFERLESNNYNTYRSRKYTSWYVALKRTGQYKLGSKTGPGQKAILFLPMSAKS

Structure (SMILES)	composite z-score (Albumin (Bos taurus))	composite Z-score [1]	composite z-score [2]	composite z-score [3]	composite z-score [4]	composite z-score [5]	composite z-score [6]	composite z-score (Sam68 (KHDRBS1))	composite z-score [7]	composite z-score [8]	composite z-score [9]	composite z-score [10]	composite z-score [11]	composite z-score [12]	composite z-score [13]	composite z-score [14]	z-score [15]	composite z-score (Lefty1)	composite z-score [16]	z-score [17]
COCCCNC(=O)[C@@]1(Cc2ccccc2)N=C(c2ccc(OCCCO)cc2)O[C@H]1c1ccccc1CN=[N+]=[N-]	0.884	0.294 (inactive)	0.217	0.253	0.752	2.78	0.982	1.32	-1.1	1.12	2.82	1.17	0.944	0.913	1.3	0.122	1.99	0.872	1.18	-0.781 (inactive)
[N-]=[N+]=NCc1ccccc1[C@@H]1OC(c2ccc(OCCCO)cc2)=N[C@]1(CCS(=O)(=O)c1ccccc1)C(=O)N1CCCCC1	0.997	-0.228 (inactive)	0.739	-0.124	0.754	2.85	0.475	1.29	-0.59	1.17	0.621	1.26	0.0201	1.08	0.981	0.432	-0.706	0.275	1.02	-0.938 (inactive)
CC(=O)Nc1cc(Br)ccc1C(=O)NCc1ccccc1	0.744	-0.34 (inactive)	-0.0311	-0.123	0.23	1.18	-0.458	0.494	-0.141	0.811	0.69	0.6	0.265	0.402	-0.0708	-0.327	2.26	-0.285	0.674	-0.65 (inactive)
C=C(CCCC)/C(=C/C[C@@H](OC(C)=O)c1ccccc1OCCO)c1cc(C(=O)OC)ccc1OC	0.056	-0.737 (inactive)	-0.0947	-0.103	0.402	0.0769	0.0978	0.166	-0.354	-0.544	-0.9	-0.2	-0.0448	0.259	0.35	0.16	2.6	0.384	0.0424	-2.02 (inactive)
CC(C)[C@@H](C(=O)O)n1cc(C2(O)CCCCC2)nn1	0.641	-0.283 (inactive)	0.089	-0.161	0.0232	0.303	0.0595	1.01	-0.121	1.04	0.948	1.1	0.167	0.598	0.486	0.2	0.0494	0.528	0.0063	0.983 (inactive)
O=C(CS)NCCCCCNC(=O)[C@H]1C[C@H]2C(=O)NCC(=O)N2[C@H]1c1cccc(OCCO)c1	-0.221	-0.269 (inactive)	-0.249	-0.164	0.728	0.0504	-0.442	-0.956	0.577	0.687	-0.0298	-0.864	0.319	0.0186	0.952	0.399	-0.0613	-0.0561	-0.347	0.76 (inactive)
C=CCNC(=O)[C@@H]1[C@H]2C(=O)O[C@H](c3ccccc3)[C@H](c3ccccc3)N2[C@H](c2ccc(OCCO)cc2)[C@@]12C(=O)N(C(=O)OCCOC)c1ccc(C#CCNC(N)=O)cc12	-0.178	0.0253 (inactive)	0.163	-0.0632	0.513	1.02	0.662	1.3	0.305	1.1	1.26	1.17	0.613	0.82	1.38	1.34	-0.746	0.947	0.94	-0.94 (inactive)
COc1cc(CO)cc(I)c1O[C@H]1C=C(C(=O)NCCO)C[C@@H](N(C(=O)c2cc3ccccc3oc2=O)C2CCCCCC2)[C@@H]1O	0.179	-0.161 (inactive)	0.0084	-0.0282	-0.177	-0.149	0.0826	0.0348	0.13	0.66	0.0786	-0.832	-0.314	0.138	0.625	1.32	-1.79	0.803	0.972	0.93 (inactive)
[N-]=[N+]=Nc1ccccc1C[C@]1(C(=O)NCC(O)CO)N=C(c2ccc(OCCCO)cc2)O[C@H]1c1ccccc1 (stereo not given in full)	0.927	0.102 (inactive)	0.298	-0.14	0.629	2.83	0.132	1.09	-1.5	0.197	1.91	1.03	0.0141	0.942	0.497	-0.839	0.0609	-0.492	0.606	-1.78 (inactive)
COCC(=C=CC[C@@H](O)c1ccc(OCCO)cc1)C[C@@H](O)c1ccccn1	0.762	-0.628 (inactive)	-0.0947	-0.157	0.532	0.528	-0.517	0.472	0.141	0.403	2.32	-0.14	0.359	0.792	0.979	0.249	0.0965	0.517	0.643	-0.501 (inactive)
COc1ccc([Si](C)(C)[C@@H]2[C@@H](CCO)O[C@]3(C(=O)N(Cc4cccc(N5CCOC5=O)c4)c4ccccc43)[C@H]2C)cc1	0.757	-0.295 (inactive)	0.326	-0.0907	0.219	0.531	-0.231	1.15	-0.0408	1.12	0.0657	0.981	-0.0325	0.9	1	0.568	-0.393	0.26	1.08	-0.335 (inactive)
